# High-throughput results as filed in PubChem.
# ELG1 repair inh: blocks ELG1-dependent DNA repair in HEK293T cells. HEK293T ELG1-luciferase reporter, luminescence, 16 h; DNA damage induced by 5-fluorouridine. Potency, µM (series often up to 46.1 µM), hits mostly inhibitors. hit rate 2.3% among 330,000; further: nearly all actives have a fitted effect of over 55% in size
#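 Luminescence from the luciferase reporter, measured 30 min after ONE-Glo reagent at room temperature, was the read-out. Beforehand, 2,000 cells per well were exposed for 16 hr at 37 °C to 5-fluorouridine together with compound or vehicle.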
# Gal4-VP16 FLuc: Gal4-VP16 reporter inhibition counter-screen | Drosophila S2 Gal4-VP16 UAS-luciferase, luminescence, 20 h | Potency, µM (titrated, usually from 53.6 µM), most hits filed as inhibitors | hit rate 3.5% among 310,000 | AID 2546;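 further: Gal4-VP16 expression switched on by copper sulfate through the metallothionein promoter; nearly all actives have a fitted effect of over 50% in size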
# RORg inh: inhibitors of mouse ROR gamma transcriptional activity; AID 2551; Potency, µM (highest dose often 53.6 µM), hits mostly inhibitors; hit rate 5.4% among 310,000; Drosophila S2 Gal4-RORgamma UAS-luciferase reporter, 20 h; further: nearly all actives have a fitted effect of over 60% in size
# Target sequence (P51450 whole entry, looked up, the tested form may be a part): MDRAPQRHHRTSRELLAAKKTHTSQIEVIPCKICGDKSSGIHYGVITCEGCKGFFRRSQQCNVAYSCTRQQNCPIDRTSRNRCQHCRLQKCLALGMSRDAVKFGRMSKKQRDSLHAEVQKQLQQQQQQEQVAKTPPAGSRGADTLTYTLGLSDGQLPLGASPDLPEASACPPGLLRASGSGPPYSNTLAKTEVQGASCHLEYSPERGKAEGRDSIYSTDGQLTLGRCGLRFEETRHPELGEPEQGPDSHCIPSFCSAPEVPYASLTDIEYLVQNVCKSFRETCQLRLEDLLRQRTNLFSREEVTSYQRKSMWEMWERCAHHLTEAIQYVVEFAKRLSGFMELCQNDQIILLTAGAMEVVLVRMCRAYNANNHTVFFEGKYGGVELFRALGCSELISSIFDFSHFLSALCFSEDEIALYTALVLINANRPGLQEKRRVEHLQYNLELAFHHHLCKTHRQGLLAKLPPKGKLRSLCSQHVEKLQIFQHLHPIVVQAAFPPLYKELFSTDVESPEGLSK
#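 Luciferase reporter read in Schneider cells carrying Gal4-RORγ (mouse) and UAS-Photinus luciferase; cells given compound 1 h before 700 uM copper sulfate induction, then incubated 20 h at ambient temperature.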
# MCF10A rereplic: induces DNA re-replication in MCF 10a normal breast cells; Potency, µM (doses to about 46.1 µM), most hits filed as activators; MCF 10A DNA re-replication, Hoechst nuclear intensity, 48 h; hit rate 2.9% among 350,000; further: nearly all actives have a fitted effect of over 50% in size
# SW480 rereplic: induces DNA re-replication in SW480 colon adenocarcinoma cells; AID 624297; SW480 DNA re-replication, Hoechst DNA content imaging, 48 h; Potency, µM (series often up to 46.1 µM), usual class: activators; hit rate 1.8% among 340,000; further: nearly all actives have a fitted effect of over 55% in size
#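 Quantitative HTS format with DMSO vehicle controls; 48 hr drug incubation at 37 C, then 40 min Hoechst staining and scanning imager measurement at 405 nm excitation.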
# Numbers stand for hits; - = inactive; ? = inconclusive; . = no result shown; [ ] = dose if it differs, or a comment. The list is not random: actives were taken first. Their share in the collection is about 10%. The call rests on the fitted dose curve; in most records, active means well fitted curve in the direction sought with a large enough effect; inconclusive means small, poorly fitted or top-dose-only effect, or another doubt; inactive means no such curve, though single readings can be large; an effect the other way counts as inactive or inconclusive.
SMILES,ELG1 repair inh,Gal4-VP16 FLuc,RORg inh,MCF10A rereplic,SW480 rereplic
CCCCCC1CCC(c2ccc(/C(N)=N/O)cc2)CC1 (centres undefined),?,-,-,?,2.3µM
CNc1cc(C)nc(-n2nc(C)cc2C)n1,-,2.5µM,0.63µM,-,-
COc1ccc(N/N=C(\C#N)C(=N)N2CCCCC2)cc1,?,-,-,-,-
O=C(OCC(=O)c1ccc[nH]1)c1ccc(C(F)(F)F)cc1,-,.,.,-,-
CCOC(=O)c1cnc(-n2nc(C)cc2C)nc1N(C)C,?,4.5µM,1.1µM,-,-
CCN(CC)C(=O)NCc1c(C)cc(C)cc1C,-,-,-,-,-
CCNc1nc(SCCOc2ccc(C)cc2)nc(N(C)C)n1,-,?,-,?,-
OC(CNCc1ccccc1F)(c1ccc(F)cc1)c1ccc(F)cc1,-,?,7.94µM,-,-
O=C(COc1coc(CN2CCc3ccccc3C2)cc1=O)Nc1ccc(F)cc1F,-,.,.,-,-
CCOC(=O)c1[nH]nc(-c2cc(CC)c(O)cc2O)c1-c1cscn1,?,12.6µM,?,-,-
COc1ccc(/C=C(/NC(=O)c2ccco2)C(=O)N2CCCCC2)cc1,-,.,.,-,-
COc1ccc(C(=O)Nc2nnc(SCC(=O)NC3CCCC3)s2)c(OC)c1,?,?,3.2µM,-,?
Cc1ccc(N2C(=O)N(CC(=O)Nc3ccc(C)c(C)c3)C(=O)C2C)cc1 (centres undefined),-,.,.,-,-
COc1ccc(/C=C/C(=O)NC(=S)NCC2CCCO2)cc1 (centres undefined),-,-,1µM,-,-
Cc1cccc(NC(=S)NCC23C=CC(O2)C2C(=O)N(c4ccc(Cl)cc4)C(=O)C23)c1 (centres undefined),-,?,-[10 µM],?,?
COc1ccc(S(=O)(=O)N2CCC(C(=O)N[C@@H](C)C(=O)NC3CC3)CC2)cc1,?,-,-,-,-
CN1CCN(C(=O)c2ccc3c(=O)n(Cc4ccc(Cl)cc4)c(=S)[nH]c3c2)CC1,-,?,7.1µM,-,?
N#C/C(=C\c1ccc(OC(F)F)cc1)C(=O)N1CCCCC1,-,-,-,13µM,-
CSc1cc(-c2ccccc2)n(Cc2ccccc2Cl)c(=O)c1C#N,?,-,-,3.66µM,6.51µM
CCOC(=O)C1=C(C)NC(C)=C(C(=O)OCC)C1C(=O)OCC(=O)NC,-,-,-,-,-
Cc1cc(C)c2nc(NCCCNC(=S)NCCCN(C)C)c(C#N)cc2c1,-,-[10 µM],?,18µM,12µM
CC1(C)CC(=O)C=C(Nc2ccc3c(c2)CCC3)C1,-,-,-,-,-
O=C(COc1ccc(/C=N/NC(=O)CSCc2ccc([N+](=O)[O-])cc2)cc1)NCc1ccco1,23µM,?,?,?,-
Cc1ccc(CCNC(=O)C2CC(c3cc(C(F)(F)F)cc(C(F)(F)F)c3)=NO2)cc1 (centres undefined),-,-,-,-,-
CO/N=C(/C(=O)N[C@@H]1C(=O)N2C(C(=O)O)=C(CSc3nc(C)c(CC(=O)O)s3)CS[C@H]12)c1csc(N)n1,.,-,-,-,-
SMILES,ELG1 repair inh,Gal4-VP16 FLuc,RORg inh,MCF10A rereplic,SW480 rereplic
COC(=O)COc1cccc2c(=O)n(CC(=O)NCc3ccc(F)cc3)ccc12,?,-,-,10µM,5.8µM
CCCCCc1ccc(OCCCC[n+]2ccc(C)cc2)c(CCCCC)c1,15µM,2.8µM,2µM,-,-
Cc1ccc(NC(=O)CN2C(=O)c3ccccc3S2(=O)=O)cc1C,?,?,-,?,-
CCOC(=O)c1c(NC(C)=O)sc(C(=O)NC2CCCC2)c1C,-,-,-,-,-
COCCNc1c(-c2ccc(OC)c(OC)c2)nc2ccc(Cl)cn12,?,-,-,?,-
COC(=O)CC1C(=O)NCCN1C(=O)CSc1nc2ccccc2c(=O)n1CC(C)C (centres undefined),-,?,11.2µM,-,-
Cc1ccc(C(CNC(=O)c2ccc(Br)o2)N2CCN(C)CC2)cc1 (centres undefined),-,.,.,-,-
COc1ccccc1NC(=S)N(Cc1ccc(C(=O)O)cc1)Cc1ccc(OC)c(OC)c1,?,-,-,-,-
Cc1c(CCC(=O)N[C@@H](C)C(=O)O)c(=O)oc2cc3occ(-c4ccccc4)c3cc12,-,-,-,-,-
C/C(=N/NC(=O)c1ccccn1)c1ccncc1,?,-,-,-,-
Cc1cc(C(=O)Nn2c(-c3ccc(Br)cc3)nc3ccccc3c2=O)ccc1[N+](=O)[O-],-,?,?,?,?
Cc1cccc2cc(CN(CC3CCCO3)C(=S)Nc3ccccc3)c(=O)[nH]c12 (centres undefined),16µM,-,-,?,-
CCN(CC)c1ccc2c(C)c(CO)c(=O)oc2c1,?,-,-,?,13µM
COc1ccc2c(c1)C(=O)[C@@H](O)[C@H](c1ccc(OC)c(Br)c1)O2,?,-,?,?,12µM
CC(NC(=S)NC(=O)c1ccccc1Br)c1ccccc1 (centres undefined),-,7.1µM,6.3µM,-,-
